Drawing on PubChem BioAssay (NCI), this text covers growth for eight compounds.

Some test systems named below: HCT-15 colon; SNB-75 CNS; SNB-19 CNS; U251 CNS; PC-3 prostate; SK-MEL-5 melanoma; UACC-62 melanoma; LOX IMVI melanoma; SK-MEL-28 melanoma; SK-MEL-2 melanoma; EKVX NSCLC; SN12C renal; UO-31 renal; TK-10 renal; ACHN renal; CAKI-1 renal; A498 renal; CCRF-CEM leukemia; MOLT-4 leukemia.
Common to all, as to experiment: NCI-60 one-dose screen, 48 h (100 = growth as untreated, 0 = no growth, -100 = all killed)
Holding throughout (details): 10 µM

Compounds without any hit were thinned out: in the full panel of roughly 83,000, 20% have a hit.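 The test compound was applied at a single concentration to cells in 96-well plates for 48 hours, and percent growth was recorded.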 Values without a mark were called inactive. The source made the active and inactive calls. Rule for the calls: active = growth percent below 10; inactive = the rest.

With `COc1ccc(CN2[C@@H](C(=O)NCc3ccc(C(=O)NO)cc3)Cc3c([nH]c4ccccc34)[C@@H]2C2CC2)cc1`, the growth was 19.5% with HCT-15 colon; -12% (active) in the assay on SNB-75 CNS; 34.4% with SNB-19 CNS; 24.8% in the assay with U251 CNS; 30.2% in the assay on PC-3 prostate; -19.9% (active) in the assay on SK-MEL-5 melanoma. In addition, the growth with UACC-62 melanoma is 3.09% (active); in the assay with LOX IMVI melanoma, 11.7%; in the assay with SK-MEL-28 melanoma, 24.8%; with SK-MEL-2 melanoma, 12.2%; in the assay with EKVX NSCLC, 28.9%; with SN12C renal, 29%. Besides, the growth in the assay with UO-31 renal was 40.5%; with TK-10 renal, 8.46% (active); with ACHN renal, 35.5%; in the assay on CAKI-1 renal it was 22.5%; in the assay on A498 renal, -5.06% (active); with CCRF-CEM leukemia, 15%. In addition, the growth with MOLT-4 leukemia is 11%.
`CC(=C(c1ccc(OCCN2CCCCC2)cc1)c1ccc(OCCN2CCCCC2)cc1)c1ccccc1`: the growth with HCT-15 colon was -0.0525% (active); in the assay with SNB-75 CNS, 84.1%; with SNB-19 CNS it was 38.7%; in the assay with U251 CNS, 1.29% (active); in the assay with PC-3 prostate, 47.5%; in the assay on SK-MEL-5 melanoma, -90.9% (active). The growth with UACC-62 melanoma was -79% (active); in the assay with LOX IMVI melanoma it was -96.6% (active); in the assay on SK-MEL-28 melanoma, -93.9% (active); in the assay with SK-MEL-2 melanoma it was 20.2%; in the assay on EKVX NSCLC, 73.6%; with SN12C renal it was 68.6%. For the same compound, the growth was 2.17% (active) with UO-31 renal; 70.4% with TK-10 renal; 12.7% in the assay with ACHN renal; 33.7% in the assay with CAKI-1 renal; 136% in the assay with A498 renal; -19.2% (active) in the assay with CCRF-CEM leukemia.
Consider `c1ccc(C(=C(c2ccc(OCCN3CCCCC3)cc2)c2ccc(OCCN3CCCCC3)cc2)C2CCCC2)cc1`, for which the growth in the assay on HCT-15 colon was 34.6%; in the assay on SNB-75 CNS, -24.5% (active); in the assay on SNB-19 CNS it was -96.8% (active); with U251 CNS it was -96.4% (active); in the assay on PC-3 prostate it was -37.1% (active); with SK-MEL-5 melanoma it was -100% (active). Moreover, the growth with UACC-62 melanoma is -97.1% (active); in the assay with LOX IMVI melanoma, -100% (active); with SK-MEL-28 melanoma it was -75.6% (active); in the assay on SK-MEL-2 melanoma, -90.2% (active); in the assay on EKVX NSCLC, 21.4%; in the assay on SN12C renal, -8.67% (active). Moreover, the growth was 89.5% in the assay with UO-31 renal; 16.6% in the assay on TK-10 renal; 80.3% in the assay with ACHN renal; 76.1% in the assay with CAKI-1 renal; 102% in the assay with A498 renal; -60.4% (active) in the assay on CCRF-CEM leukemia.
In the case of `Cc1cccc(NC(=O)CSc2nc3ccc(F)cc3c(=O)n2-c2ccc(Cl)cc2)c1C`, the growth in the assay on HCT-15 colon is 70.5%; in the assay on SNB-75 CNS, -20.7% (active); in the assay on SNB-19 CNS, 7.05% (active); in the assay on U251 CNS, 48.8%; in the assay with PC-3 prostate, 68.9%; with SK-MEL-5 melanoma, 88.2%. The growth with UACC-62 melanoma is 80.8%; in the assay on SK-MEL-28 melanoma, 74.3%; with SK-MEL-2 melanoma it was 73.1%; with EKVX NSCLC it was 75%; in the assay with SN12C renal, 64.1%; in the assay with UO-31 renal, 39.6%. Also, the growth with TK-10 renal is 108%; with ACHN renal it was 37.8%; with CAKI-1 renal, -21.6% (active); in the assay with A498 renal, 108%; in the assay with CCRF-CEM leukemia, 94.4%; in the assay with MOLT-4 leukemia, 81.3%.
As for `CC(=O)NCC1=C(C)C=C2C(=O)[C@](C)(O)C3(CC3)C(C)=C21`, the growth was -20% (active) in the assay on HCT-15 colon; -74.5% (active) with SNB-75 CNS; -49.8% (active) in the assay on SNB-19 CNS; -13.2% (active) in the assay on U251 CNS; 2.77% (active) with PC-3 prostate; -84.7% (active) in the assay on SK-MEL-5 melanoma. In addition, the growth was -91% (active) in the assay on UACC-62 melanoma; -49.3% (active) in the assay on LOX IMVI melanoma; -74.7% (active) in the assay with SK-MEL-2 melanoma; -26.1% (active) in the assay on EKVX NSCLC; -74.7% (active) in the assay on SN12C renal; -32.2% (active) in the assay with UO-31 renal. Moreover, the growth in the assay on TK-10 renal is -6.87% (active); with ACHN renal it was -37.4% (active); with CAKI-1 renal it was -31.6% (active); in the assay on A498 renal, -70.4% (active); in the assay with CCRF-CEM leukemia, 51.9%.
Take `COc1cnc2c(c1)C(=O)c1c-2n(CCCNCCO)c(=O)c2cc(OC)c(OC)cc12`: the growth with HCT-15 colon is 32.3%; with SNB-75 CNS, 59.6%; with SNB-19 CNS, 18.7%; in the assay with U251 CNS, 20.8%; with PC-3 prostate it was 43.2%; with UACC-62 melanoma, -2.88% (active). For the same compound, the growth in the assay on LOX IMVI melanoma was -78% (active); with SK-MEL-28 melanoma it was 70.2%; with SK-MEL-2 melanoma it was 104%; in the assay on EKVX NSCLC, 87.9%; in the assay on SN12C renal, 18.4%; in the assay with UO-31 renal it was 34%. In addition, the growth in the assay with TK-10 renal was 101%; with ACHN renal it was 3.42% (active); with CAKI-1 renal, 12%; with A498 renal it was 101%; in the assay on CCRF-CEM leukemia it was 12.8%; in the assay with MOLT-4 leukemia, 12.8%.
Regarding `CC1(C)[C@@H](NCO)CC[C@]2(C)[C@H]3C(=O)C=C4[C@@H]5C[C@](C)(CO)CC[C@]5(C)CC[C@@]4(C)[C@]3(C)CC[C@@H]12`, the growth in the assay on HCT-15 colon was 13.6%; with SNB-75 CNS it was 106%; in the assay with SNB-19 CNS, 70.1%; in the assay on U251 CNS it was 18.9%; in the assay on PC-3 prostate it was 31.3%; with SK-MEL-5 melanoma, 61%. Moreover, the growth is 50.2% with UACC-62 melanoma; -74.8% (active) in the assay with LOX IMVI melanoma; -29.5% (active) with SK-MEL-28 melanoma; 94.6% in the assay on SK-MEL-2 melanoma; 75.5% in the assay on EKVX NSCLC; 72% with SN12C renal. Moreover, the growth with UO-31 renal is 54.9%; with TK-10 renal, 107%; in the assay on ACHN renal it was 63.1%; in the assay with CAKI-1 renal, 59.1%; in the assay with A498 renal, 140%; with CCRF-CEM leukemia, 70.3%. Besides, in the assay with MOLT-4 leukemia, the growth was 16.5%.
As to `CN1C(=O)N(C)C2SC(N/N=C/c3cccs3)=NC21` (stereo not given), the growth is 20.2% in the assay with HCT-15 colon; -1.77% (active) in the assay on SNB-75 CNS; 30.3% with SNB-19 CNS; 22.8% in the assay on U251 CNS; 48.3% in the assay on PC-3 prostate; 8.57% (active) in the assay with SK-MEL-5 melanoma. The growth in the assay on UACC-62 melanoma was 4.74% (active); in the assay with LOX IMVI melanoma, 28.7%; in the assay on SK-MEL-28 melanoma, 47.5%; with SK-MEL-2 melanoma, 9.78% (active); in the assay on SN12C renal, 26.5%; with UO-31 renal, 40.3%. Moreover, the growth with TK-10 renal was 63.7%; with ACHN renal it was 38.8%; in the assay with CAKI-1 renal it was 20.8%; in the assay with A498 renal, 65.6%; with CCRF-CEM leukemia, 20.3%; in the assay with MOLT-4 leukemia, 33.4%.
